Data published in PubChem BioAssay AID652134 (The Scripps Research Institute Molecular Screening Center, 2013).
Out of some 2,400 compounds screened, about 2,100 (88%) were called active. The set was probably picked from earlier hits. These entries were drawn from the full list. A number with no mark means an inactive call.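 The calls were made as follows: active = inhibition above the average of every tested compound plus 3 SD (cut at about 3.8% in these data); inactive = the rest.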

These compounds were tested against Nuclear receptor subfamily 0 group B member 1 (Homo sapiens) (UniProt P51843) (assay: NR0B1 repressor blockers, StAR reporter readout – cell-based, luminescence, HEK293T, full-length DAX-1, SF-1 activated StAR promoter, confirmation (AID 652134;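 also: 0% = DAX-1 cells with DMSO and 100% = no DAX-1 control cells with DMSO; active compounds raise luminescence by relieving repression of the StAR reporter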)). Conditions: HEK293T StAR-promoter luciferase reporter, SF-1/DAX-1 repression; at 6.8 µM; stronger effect = higher value.
Chain of Nuclear receptor subfamily 0 group B member 1 (Homo sapiens) (P51843 whole entry, looked up): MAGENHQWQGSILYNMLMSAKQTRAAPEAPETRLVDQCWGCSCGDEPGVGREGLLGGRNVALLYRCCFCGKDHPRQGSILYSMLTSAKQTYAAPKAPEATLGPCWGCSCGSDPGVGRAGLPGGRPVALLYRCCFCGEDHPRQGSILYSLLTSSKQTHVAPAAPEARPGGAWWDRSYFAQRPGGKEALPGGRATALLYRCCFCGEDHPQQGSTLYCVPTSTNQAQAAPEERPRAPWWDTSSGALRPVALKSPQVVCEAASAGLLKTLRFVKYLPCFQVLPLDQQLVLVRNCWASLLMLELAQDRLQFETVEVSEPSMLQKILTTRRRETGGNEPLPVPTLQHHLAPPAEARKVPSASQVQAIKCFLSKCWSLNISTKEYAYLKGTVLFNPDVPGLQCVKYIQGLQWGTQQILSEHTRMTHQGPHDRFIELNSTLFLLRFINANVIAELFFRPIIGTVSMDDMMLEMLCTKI
For `O=C(O)c1cccc(N=NN2CCCCCC2)c1`, the inhibition was 15% (active).
`CN(C(=O)c1cc2c(=O)n3ccccc3nc2s1)C1CCCCC1` was tested, and the inhibition was 9.28% (active).
`COc1cc(OC)c(C(=O)NNC(=O)c2ccc(NS(=O)(=O)c3cccs3)cc2)cc1OC` gave an inhibition of 1.04%.
For `CCc1ccc2oc(-c3ccc(N)cc3)nc2c1`, the inhibition was 12.2% (active).
In the case of `COc1ccccc1Cc1c(-c2ccc(F)cc2)nc2ccc(C)cn12`, the inhibition is reported as 4.48% (active).
In the case of `O=C(c1cnn(-c2ccc(Cl)cc2)c1)c1ccccc1O`, the inhibition is reported as 11.7% (active).
For `Cc1cc(OCc2cc(C(=O)NCc3cc(C(C)C)no3)no2)cc(C)c1Cl`, the inhibition was 6.04% (active).
In the case of `COc1ccc(-c2csc(-c3cccs3)n2)cc1OC`, the inhibition is reported as 10.7% (active).
`O=C(Nc1ccccc1)Nc1nc2ccccc2s1` was tested, and the inhibition was 14.6% (active).
With `OC(c1ccccc1)c1nc(-c2cnc3ccccc3c2)cs1` (configuration not stated) the inhibition was 13% (active).
With `CCc1ccc(NC(=O)N2CCc3ccccc3C2)cc1` the inhibition was 5.01% (active).
In the case of `O=c1c2c(nc3n1CCCCC3)sc1c(O)cccc12`, the inhibition is reported as 16.3% (active).
In the case of `O=C(NCCc1ccc(F)cc1)c1ccc2nccnc2c1`, the inhibition is reported as 12.4% (active).
For `COc1ccccc1CCC(=O)OCC(=O)N1CCN(S(=O)(=O)c2ccc(C)cc2C)CC1`, the inhibition was 1.66%.
For `Cc1cc(N)n2nc(-c3ccc(C(C)(C)C)cc3)cc2n1`, the inhibition was 13.7% (active).
For `O=C(NC(=S)NC1CCCCC1)c1ccc(Cl)cc1`, the inhibition was 6.95% (active).
For `O=C(c1cc(-c2ccccc2O)on1)N1CCCC1`, the inhibition was 11.2% (active).
For `Cc1ccnc(NC(=O)CNC(=O)c2ccccc2)c1`, the inhibition was 3.68% (active).
With `Cc1cccc(NC(=O)/C=C/c2ccc3c(c2)OCO3)n1` the inhibition was 13.6% (active).
With `Cc1ccc(S(=O)Cc2ccc(C(=O)N3CCN(C4CCCCC4)CC3)o2)cc1` (configuration not stated) the inhibition was 5.33% (active).
`COc1cccc(/C=C/C(=O)Nc2ccc3c(c2)OCCO3)c1` was tested, and the inhibition was 3.84% (active).
With `CC(=O)Nc1cccc(C(=O)OCC(=O)c2ccc3c(c2)OCO3)c1` the inhibition was 14.1% (active).
In the case of `CC(C)c1ccc(Nc2nnc(SCC(=O)c3nnc(-c4ccccc4)o3)s2)cc1`, the inhibition is reported as 7.92% (active).
In the case of `COC(=O)Nc1nc2ccc(C(=O)C3CC3)cc2[nH]1`, the inhibition is reported as 17.1% (active).
For `Nc1ccc(C(=O)Nc2ccccc2N)cc1`, the inhibition was 94.3% (active).
`Cc1ccc(-c2nc3ccc(Br)cn3c2Cc2ccccc2C(F)(F)F)cc1` was tested, and the inhibition was 5.68% (active).
For `COc1ccc(Nc2ncc(F)c(N3CCOCC3)n2)cc1`, the inhibition was 11.3% (active).
In the case of `Cc1ccccc1Nc1nc(N)nc(CSc2ccccc2)n1`, the inhibition is reported as 19.3% (active).
For `Cc1nn(-c2ccc([N+](=O)[O-])cc2)c(N)c1-c1ccccc1`, the inhibition was 15.1% (active).
In the case of `O=C(NCCc1c[nH]c2ccccc12)c1cc2ccccc2oc1=O`, the inhibition is reported as 10.1% (active).
With `O=C(Nc1ccc(NC(=O)c2cccs2)cn1)c1ccco1` the inhibition was 12.9% (active).
With `O=C(NCC1(N2CCCCC2)CCCCC1)c1ccc(NS(=O)(=O)c2ccc(F)cc2)cc1` the inhibition was 9.71% (active).
`S=C(c1ccc(-c2ccccc2)o1)N1CCCCC1` was tested, and the inhibition was 11% (active).
With `Clc1ccc(Nc2nc(-c3cccs3)cs2)nc1` the inhibition was 13.8% (active).
`Cn1ccnc1SCC(=O)Nc1ccc2c(c1)OCCO2` was tested, and the inhibition was 10.6% (active).
For `COc1ccc(CCNC(=O)COC(=O)Cc2ccccc2F)cc1`, the inhibition was 0.17%.
`O=C(Nc1ccccc1)c1ccc2c(c1)OCCCO2` was tested, and the inhibition was 15.6% (active).
In the case of `Nc1c(C(=O)Nc2ccc3c(c2)OCCO3)nnn1Cc1ccccc1`, the inhibition is reported as 12.5% (active).
For `Cc1ccc(-n2cc3ccc([N+](=O)[O-])cc3n2)cc1`, the inhibition was 12.1% (active).
With `Nc1ccc2nn(-c3ccc(Cl)cc3)nc2c1` the inhibition was 15.9% (active).
For `O=C(Nc1ccc2c(c1)CCC2)c1ccc(Br)s1`, the inhibition was 15.1% (active).
`COc1ccc(-c2csc(Nc3ccccn3)n2)cc1` was tested, and the inhibition was 12.8% (active).
With `CC[C@]1(O)C[C@@H]2CN(CCc3c([nH]c4ccccc34)[C@@](C(=O)OC)(c3cc4c(cc3OC)N(C)[C@H]3[C@@](O)(C(=O)OC)[C@H](OC(C)=O)[C@]5(CC)C=CCN6CC[C@]43[C@@H]65)C2)C1` the inhibition was 19.4% (active).
With `Cc1ccc(N/C=C/C(=O)c2ccccc2)cc1C` the inhibition was 10.3% (active).
In the case of `CC1CCCN(c2ccc(C(=O)NCCc3ccccc3)cn2)C1` (configuration not stated), the inhibition is reported as 7.54% (active).
Compound `COc1ccc(CCOC2OC(CO)C(OC(=O)/C=C/c3ccc(O)c(OC)c3)C(O[C@H]3O[C@@H](C)[C@H](O)[C@@H](O)[C@H]3O)C2O)cc1O` (some centres not stated) has an inhibition of 2.5%.
In the case of `CC1CCN(C(=O)COC(=O)c2cc(=O)[nH]c3ccccc23)CC1`, the inhibition is reported as 9.14% (active).
In the case of `Cc1ccccc1OCC(=O)Nc1ccc2c(c1)ncn2C`, the inhibition is reported as 8.73% (active).
Work on `CC(Oc1ccccc1[N+](=O)[O-])C(=O)N/N=C/c1ccoc1` (configuration not stated) yielded an inhibition of 1.13%.
In the case of `O=C(CSc1cccc[n+]1[O-])c1ccc(-c2ccccc2)cc1`, the inhibition is reported as 3.72% (active).
With `CCCOc1ccc(C(=O)NCCc2ccccc2)cc1` the inhibition was 11.2% (active).
For `O=C(O)c1ccc(N/N=C/c2cn(-c3ccccc3)nc2-c2cccs2)cc1`, the inhibition was 12.7% (active).
For `Cc1csc(SCC(=O)Nc2sccc2C#N)n1`, the inhibition was 16.1% (active).
For `O=C(Nc1ncccc1O)c1ccc(S(=O)(=O)N2CCCCCC2)cc1`, the inhibition was 7.57% (active).
`O=C(Nc1ccn(Cc2ccccc2)n1)c1n[nH]c([N+](=O)[O-])c1Cl` was tested, and the inhibition was 10.4% (active).
For `CCOC(=O)c1c(S(=O)(=O)Nc2ccc(CN3CCC(C)CC3)cc2)c(C)n(C)c1C`, the inhibition was 4.2% (active).
With `CN1CCN(c2ccc(NC(=O)c3ccc4c(c3)OCCO4)cc2Cl)CC1` the inhibition was 6.62% (active).
For `CCCc1cc(C(=O)Nc2ccc(Cl)cn2)cs1`, the inhibition was 8.76% (active).
For `Cc1nc2cc(NC(=O)Nc3cccc(F)c3)ccc2n1C`, the inhibition was 15.5% (active).
With `CCc1ccc(NC2Nc3cc(C)nn3S2)cc1` (configuration not stated) the inhibition was 10.6% (active).
For `c1ccc(Cc2c(-c3ccco3)nc3c4ccccc4ccn23)cc1`, the inhibition was 12.1% (active).
In the case of `COc1ccc(-c2cn3ccsc3n2)cc1`, the inhibition is reported as 12.2% (active).
Compound `C/C(=N\NC(=O)c1ccccc1F)c1ccccn1` has an inhibition of -7.54%.
For `Cc1c(C(=O)Nc2ccccn2)oc2ccc(Br)cc12`, the inhibition was 12.8% (active).
For `CC(C)(O)C#Cc1ccc(CNC[C@H]2O[C@@H](n3cnc4c(=O)[nH]c(N)nc43)[C@H](O)[C@@H]2O)s1`, the inhibition was -1.28%.
For `O=c1c2c(nc3cc(-c4cccc(Cl)c4)[nH]n13)CCCC2`, the inhibition was 22.3% (active).
In the case of `O=C(c1cnn2ccccc12)N1CCc2ccccc21`, the inhibition is reported as 9.73% (active).
